According to PubChem BioAssay (NCATS):
Several values for one entry are separate records, joined by “and”; a condition that tells them apart may be missing. Identical values can stand only once. Inconclusive results are not listed. Where a structure was tested more than once in an assay, its records may differ in their call. Activity calls are given as the source filed them. Unless noted, calls follow the shape of the dose curve; as a rule, active = well fitted curve in either direction with a large enough effect (not every such curve was filed as active); inconclusive = small, poorly fitted or top-dose-only effect, or another doubt; inactive = flat fitted curve, though single readings scatter.

Target: Cytochrome P450 1A2 (Homo sapiens) (UniProt P05177)
Sequence (P05177 whole entry, looked up): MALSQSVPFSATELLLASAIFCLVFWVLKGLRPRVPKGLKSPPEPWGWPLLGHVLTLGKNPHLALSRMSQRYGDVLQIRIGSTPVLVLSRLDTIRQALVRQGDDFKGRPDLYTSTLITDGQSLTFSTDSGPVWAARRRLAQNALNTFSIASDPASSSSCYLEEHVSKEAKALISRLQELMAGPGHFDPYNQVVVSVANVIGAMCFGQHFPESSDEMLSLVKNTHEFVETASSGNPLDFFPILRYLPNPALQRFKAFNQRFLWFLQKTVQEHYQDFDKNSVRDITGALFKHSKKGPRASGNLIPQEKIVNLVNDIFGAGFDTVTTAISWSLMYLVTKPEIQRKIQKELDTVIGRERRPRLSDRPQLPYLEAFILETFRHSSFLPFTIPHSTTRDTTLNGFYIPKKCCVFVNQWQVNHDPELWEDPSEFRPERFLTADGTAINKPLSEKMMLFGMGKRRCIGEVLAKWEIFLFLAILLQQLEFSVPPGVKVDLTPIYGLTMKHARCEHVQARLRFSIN
Experiment: p450-cyp1a2 (AID 410; calls by dose curve; also: potency is read from the fitted curve at half-maximal effect;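 as to activity change, negative = inhibition: -100% = full effect of reference inhibitor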)
Conditions: recombinant CYP1A2, luciferin-ME demethylation, luminescence; series mostly up to 57 µM; activity change, negative = inhibition: at the top concentration
Procedure, shortened: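 Luminescent demethylation readout: Luciferin-ME (100uM, equal to Km) turned over by 20nM CYP1A2 for 60 min at room temperature after NADPH regeneration addition, following 10 min compound preincubation. Normalization used 57 uM furafylline as full inhibition.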

Question: Which “activity change, negative = inhibition” value does the source give for `c1ccc2cc(CC3=NCCN3)ccc2c1` here?
Answer: 2.5% (inactive)

Question: With `CC(=O)NBr` as the compound, how does the “activity change, negative = inhibition” value read?
Answer: -8% (inactive)

Question: For `NC(=O)CI`, which Potency is on record?
Answer: 31.6 µM (active)

Question: Which “activity change, negative = inhibition” value does the source give for `N#CCCN` here?
Answer: -4.4% (inactive)

Question: Which Potency does the source give for `CCCN(CCC)CCc1c[nH]c2ccc(C(N)=O)cc12` here?
Answer: 15.8 µM (active)

Question: With `NC(=O)c1cc(N2CC2)c([N+](=O)[O-])cc1[N+](=O)[O-]` as the compound, how does the “activity change, negative = inhibition” value read?
Answer: -19.6% (inactive)

Question: Which “activity change, negative = inhibition” value does the source give for `CN(N=O)c1ccc(O)c(O)c1` here?
Answer: -8.3% (inactive)

Question: Which Potency does the source give for `CCCN(CCC)[C@@H]1CCc2cccc(O)c2C1` here?
Answer: inactive and 31.6 µM (active)

Question: Which Potency does the source give for `CN1CCc2cc(O)cc3c2[C@H]1Cc1ccc(O)c(O)c1-3` here?
Answer: 12.6 µM (active)

Question: For `Cc1[nH]c2ccc(O)cc2c1CCN`, which Potency is on record?
Answer: 31.6 µM (active)

Question: Which Potency does the source give for `Clc1cc(I)cc(Cl)c1NC1=NCCN1` here?
Answer: 15.8 µM (active)

Question: Which “activity change, negative = inhibition” value does the source give for `O=[N+]([O-])c1cc(O)c(O)c([N+](=O)[O-])c1` here?
Answer: 1.1% (inactive)

Question: With `CCC(=O)O[C@@](Cc1ccccc1)(c1ccccc1)[C@@H](C)CN(C)C` as the compound, how does the “activity change, negative = inhibition” value read?
Answer: -8.2% [at 25.6 µM] (inactive)

Question: For `CCC1(C)CC(=O)NC(=O)C1`, which “activity change, negative = inhibition” value is on record?
Answer: -2.9% [at 25.6 µM] (inactive)

Question: With `CN1CCc2cccc(Cl)c2CC1` as the compound, how does the “activity change, negative = inhibition” value read?
Answer: -19.5% (inactive)

Question: With `NNC(=O)c1ccc(O)cc1` as the compound, how does the “activity change, negative = inhibition” value read?
Answer: -20.8% (inactive)

Question: Which Potency does the source give for `COc1ccc2[nH]c3c(c2c1)CCNC3` here?
Answer: 3.16 µM (active)

Question: With `CN(N=O)c1cc(O)ccc1O` as the compound, how does the Potency read?
Answer: 31.6 µM (active)

Question: Which Potency does the source give for `NCCc1c[nH]c2ccc(C(N)=O)cc12` here?
Answer: 6.31 µM (active) and 1.26 µM (active)

Question: With `O=S1(=O)N(CCN2CC=C(c3c[nH]c4cc(F)ccc34)CC2)c2cccc3c2N1CCC3` as the compound, how does the Potency read?
Answer: 3.98 µM (active)

Question: For `O=P(O)(O)C(Cl)(Cl)P(=O)(O)O`, which “activity change, negative = inhibition” value is on record?
Answer: -2.8% (inactive)

Question: Which Potency does the source give for `CCS(=O)(=O)Nc1cccc(C(=C2CCCCC2)c2cnc[nH]2)c1` here?
Answer: 0.316 µM (active)

Question: Which “activity change, negative = inhibition” value does the source give for `N#CC(C#N)=Cc1cc(O)c(O)c(O)c1` here?
Answer: -7.2% (inactive)

Tested on: not listed separately
Experiment: NFAT Signaling Pathway (AID 444);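 also: carbachol stimulus at about its EC50 of 1 µM final; % is scaled to controls: 0 for no effect and ±100 for the full control effect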
Conditions: Jurkat NFAT-bla M1, carbachol, beta-lactamase ratio, 5 h; at 38 µM (top of the series) unless noted
Procedure, shortened: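 Jurkat cells carrying an NFAT-driven β-lactamase reporter and co-transfected muscarinic M1 receptor were treated with compound plus carbachol (1 uM final, an EC50 level) for 5 h at 37 °C. CCF4 loading followed for 1 h at RT; 460/530 nm ratio gave %activity.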

Question: With `c1ccc2cc(CC3=NCCN3)ccc2c1` as the compound, how does the activity change, negative = inhibition read?
Answer: -0.608% (inactive)

Question: Which activity change, negative = inhibition does the source give for `CC(=O)NBr` here?
Answer: -0.158% (inactive)

Question: For `CC(C)[C@@]1(NC(=O)[C@@H]2C[C@@H]3c4cccc5[nH]cc(c45)C[C@H]3N(C)C2)O[C@@]2(O)[C@@H]3CCCN3C(=O)[C@H](Cc3ccccc3)N2C1=O`, which activity change, negative = inhibition is on record?
Answer: -22.9% [at 17.2 µM] (inactive)

Question: For `C[N+](C)(C)CC#CCOC(=O)Nc1cccc(Cl)c1`, which activity change, negative = inhibition is on record?
Answer: 11.3% (inactive)

Question: For `NC(=O)CI`, which activity change, negative = inhibition is on record?
Answer: 6.62% (inactive)

Question: For `N#CCCN`, which activity change, negative = inhibition is on record?
Answer: 7.43% (inactive)

Question: For `Clc1ccc(N2C[C@H]3CC[C@@H](C2)N3)nn1`, which activity change, negative = inhibition is on record?
Answer: -11.9% (inactive)

Question: For `CCCN(CCC)CCc1c[nH]c2ccc(C(N)=O)cc12`, which activity change, negative = inhibition is on record?
Answer: -26.6% (inactive)

Question: For `CCCN(CCC)CCc1ccc(O)c(O)c1`, which activity change, negative = inhibition is on record?
Answer: -10.2% (inactive)

Question: Which activity change, negative = inhibition does the source give for `NC(=O)c1cc(N2CC2)c([N+](=O)[O-])cc1[N+](=O)[O-]` here?
Answer: 1.65% (inactive)

Question: With `CN(N=O)c1ccc(O)c(O)c1` as the compound, how does the activity change, negative = inhibition read?
Answer: 0.97% (inactive)

Question: Which activity change, negative = inhibition does the source give for `CCCN(CCC)[C@@H]1CCc2cccc(O)c2C1` here?
Answer: -1.36% (inactive)

Question: For `CN1CCc2cc(O)cc3c2[C@H]1Cc1ccc(O)c(O)c1-3`, which activity change, negative = inhibition is on record?
Answer: -24.8% (inactive)

Question: With `Cc1[nH]c2ccc(O)cc2c1CCN` as the compound, how does the activity change, negative = inhibition read?
Answer: 10.3% (inactive)

Question: Which activity change, negative = inhibition does the source give for `Clc1cc(I)cc(Cl)c1NC1=NCCN1` here?
Answer: -4.12% (inactive)

Question: With `O=[N+]([O-])c1cc(O)c(O)c([N+](=O)[O-])c1` as the compound, how does the activity change, negative = inhibition read?
Answer: 3.02% (inactive)

Question: Which activity change, negative = inhibition does the source give for `C[N+]1(C)CCc2cc3c(cc2[C@H]1[C@@H]1OC(=O)c2c1ccc1c2OCO1)OCO3` here?
Answer: -19.2% [at 17.2 µM] (inactive)

Question: With `C[N+](C)(C)CCOC(=O)CBr` as the compound, how does the activity change, negative = inhibition read?
Answer: 13.9% (inactive)

Question: With `CCC(=O)O[C@@](Cc1ccccc1)(c1ccccc1)[C@@H](C)CN(C)C` as the compound, how does the activity change, negative = inhibition read?
Answer: -25.8% [at 17.2 µM] (inactive)

Question: Which activity change, negative = inhibition does the source give for `CCC1(C)CC(=O)NC(=O)C1` here?
Answer: -6.48% [at 17.2 µM] (inactive)

Question: Which activity change, negative = inhibition does the source give for `CN1CCc2cccc(Cl)c2CC1` here?
Answer: 3.59% (inactive)

Question: With `NNC(=O)c1ccc(O)cc1` as the compound, how does the activity change, negative = inhibition read?
Answer: -6.3% (inactive)

Question: Which activity change, negative = inhibition does the source give for `COc1ccc2[nH]c3c(c2c1)CCNC3` here?
Answer: 4.34% (inactive)

Question: Which activity change, negative = inhibition does the source give for `NC(=O)COc1c(F)cc(SCCNS(=O)(=O)c2ccccc2)cc1F` here?
Answer: 20.9% (inactive)

Question: With `CN(N=O)c1cc(O)ccc1O` as the compound, how does the activity change, negative = inhibition read?
Answer: 0.498% (inactive)

Question: Which activity change, negative = inhibition does the source give for `NCCc1c[nH]c2ccc(C(N)=O)cc12` here?
Answer: 4.42% (inactive)

Question: For `O=S1(=O)N(CCN2CC=C(c3c[nH]c4cc(F)ccc34)CC2)c2cccc3c2N1CCC3`, which activity change, negative = inhibition is on record?
Answer: -17.5% (inactive)

Question: With `O=P(O)(O)C(Cl)(Cl)P(=O)(O)O` as the compound, how does the activity change, negative = inhibition read?
Answer: 10.1% (inactive)

Question: With `CCS(=O)(=O)Nc1cccc(C(=C2CCCCC2)c2cnc[nH]2)c1` as the compound, how does the activity change, negative = inhibition read?
Answer: 4.67% (inactive)

Question: Which activity change, negative = inhibition does the source give for `N#CC(C#N)=Cc1cc(O)c(O)c(O)c1` here?
Answer: -8.53% (inactive)

Question: Which activity change, negative = inhibition does the source give for `O=S(=O)(O)c1cc(O)ccc1O` here?
Answer: -8.18% [at 17.2 µM] (inactive)
